Test results published in PubChem BioAssay (NCI).
This is part of a sample that, as a whole, favours compounds with a hit. Of some 83,000 tested, about 20% had one in any assay.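 Treatment: one concentration, 48 hours, 96-well format. Scoring: percent growth, with anything below 10 considered active.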 A number with no mark means an inactive call. The source made the active and inactive calls.

Assays:
Test in all cases: NCI-60 one-dose screen, 48 h (100 = growth as untreated, 0 = no growth, -100 = all killed)
Conditions in all cases: 10 µM unless noted
NCI-H23 lung = tested on: NCI-H23 lung
NCI-H322M lung = tested on: NCI-H322M lung
HOP-62 NSCLC = tested on: HOP-62 NSCLC
NCI-H460 lung = tested on: NCI-H460 lung
HOP-92 NSCLC = tested on: HOP-92 NSCLC
NCI-H522 lung = tested on: NCI-H522 lung
A549/ATCC NSCLC = tested on: A549/ATCC NSCLC
786-0 renal = tested on: 786-0 renal
COLO 205 colon = tested on: COLO 205 colon
DU-145 prostate = tested on: DU-145 prostate
K-562 leukemia = tested on: K-562 leukemia
MALME-3M melanoma = tested on: MALME-3M melanoma
MDA-MB-231 breast = tested on: MDA-MB-231 breast
RXF 393 renal = tested on: RXF 393 renal
SF-268 CNS = tested on: SF-268 CNS
SF-295 CNS = tested on: SF-295 CNS
SF-539 CNS = tested on: SF-539 CNS
UACC-257 melanoma = tested on: UACC-257 melanoma
M14 melanoma = tested on: M14 melanoma
NCI-H226 lung = tested on: NCI-H226 lung

SMILES	growth (NCI-H23 lung)	growth (NCI-H322M lung)	growth (HOP-62 NSCLC)	growth (NCI-H460 lung)	growth (HOP-92 NSCLC)	growth (NCI-H522 lung)	growth (A549/ATCC NSCLC)	growth (786-0 renal)	growth (COLO 205 colon)	growth (DU-145 prostate)	growth (K-562 leukemia)	growth (MALME-3M melanoma)	growth (MDA-MB-231 breast)	growth (RXF 393 renal)	growth (SF-268 CNS)	growth (SF-295 CNS)	growth (SF-539 CNS)	growth (UACC-257 melanoma)	growth (M14 melanoma)	growth (NCI-H226 lung)
CCCCN1CCCn2c1nc1c2c(=O)n(CCC)c(=O)n1CCC	104%	97.7%	102%	99.6%	81.7%	76.6%	82.2%	95.8%	114%	105%	75.7%	123%	93.8%	91.3%	95.2%	102%	100%	97.4%	110%	–
COc1ccc(/C=C/c2nc(-c3n[nH]c(=O)n3-c3ccccc3)c3ccccc3n2)cc1	94.8%	93.7%	95.8%	100%	–	85.6%	99.9%	94%	105%	102%	95.7%	94.3%	94.5%	101%	97.3%	99.6%	101%	106%	94.1%	–
CN(C)c1ccc(N=Nc2ccccn2)c(O)c1	16.1%	21.9%	7.8% (active)	5.5% (active)	57.9%	27.1%	11.8%	15%	17.3%	21.6%	–	13.8%	36.7%	46.3%	14.6%	19.9%	0.733% (active)	-9.35% (active)	-2.06% (active)	–
N=C(N)c1ccc(-c2ccc(-c3ccc4ccccc4c3)s2)s1	5.5% (active)	26.5%	86.8%	-70.4% (active)	28.8%	15.3%	-36.3% (active)	-39.1% (active)	-40.8% (active)	-85.4% (active)	-47.2% (active)	85.9%	-36.8% (active)	-55.1% (active)	-6.87% (active)	22.3%	73.8%	77%	39.7%	–
COc1cc(/C=C/c2cc(O)c3cc(C(C)=O)c(=O)oc3c2)cc2c1O[C@]1(C)CC[C@@H](O)C(C)(C)[C@H]1C2	52.1%	67.6%	50.4%	23%	–	67.7%	52.2%	-1.22% (active)	89.8%	53.4%	17.2%	25.4%	64.4%	-58.5% (active)	35.8%	-63.3% (active)	-33.3% (active)	36.5%	-49.4% (active)	–
O=C(Nc1ccccc1Cl)c1ccc(NC2=C(Cl)C(=O)N(C3CCCCC3)C2=O)cc1	–	16.2% [30 µM]	88.4% [30 µM]	32.8% [30 µM]	-16.8% [30 µM] (active)	70.3% [30 µM]	94% [30 µM]	69.9% [30 µM]	66.6% [30 µM]	28.8% [30 µM]	25.3% [30 µM]	80.6% [30 µM]	85.4% [30 µM]	-12.1% [30 µM] (active)	60.5% [30 µM]	21.6% [30 µM]	82% [30 µM]	54.9% [30 µM]	92.6% [30 µM]	97.1% [30 µM]
CCCN1CCN(c2ccc3nc(-c4ccc5nc(-c6ccc(OCC)cc6)[nH]c5c4)[nH]c3c2)CC1	–	60.6%	55.7%	-76.8% (active)	39.3%	-3.11% (active)	-71.4% (active)	16.3%	-32% (active)	21.2%	-47.4% (active)	0.636% (active)	84.8%	-31.3% (active)	68.6%	41.4%	58.3%	39.7%	-27.2% (active)	65.1%
C#Cc1cccc(NC(=O)c2ccccc2NC(=O)CCl)c1	–	99.3% [8.25 µM]	75.8% [8.25 µM]	98.3% [8.25 µM]	77.4% [8.25 µM]	10.6% [8.25 µM]	92.7% [8.25 µM]	87.5% [8.25 µM]	114% [8.25 µM]	96.2% [8.25 µM]	68.2% [8.25 µM]	105% [8.25 µM]	111% [8.25 µM]	96.7% [8.25 µM]	68% [8.25 µM]	103% [8.25 µM]	93.4% [8.25 µM]	98.4% [8.25 µM]	83.3% [8.25 µM]	–
NC(=NCCCOc1ccc(Cl)cc1)Nc1ccc(Cl)cc1	–	31.8%	33.9%	48%	21.6%	27.8%	24.1%	58.4%	-65.6% (active)	16.9%	–	-20.8% (active)	-6.18% (active)	79.3%	36.6%	17.9%	31.4%	6.24% (active)	-35.7% (active)	107%
O=C(CN1CCCCC1)Nc1ccc2oc(=O)ccc2c1	–	105%	99.7%	104%	–	84.6%	100%	107%	119%	113%	–	106%	105%	113%	97.5%	106%	129%	96.3%	106%	95.8%
CCCc1cc(=O)n2c(C(=O)Nc3cccc(C(=O)OCC)c3)c(C(=O)Nc3ccc(F)cc3)sc2n1	–	97.3% [30 µM]	36.6% [30 µM]	23% [30 µM]	-31.5% [30 µM] (active)	65% [30 µM]	3.58% [30 µM] (active)	15.1% [30 µM]	72.9% [30 µM]	79.9% [30 µM]	79.7% [30 µM]	71.9% [30 µM]	47% [30 µM]	-27.2% [30 µM] (active)	57.5% [30 µM]	44.5% [30 µM]	33.9% [30 µM]	64.5% [30 µM]	75.2% [30 µM]	89% [30 µM]
NC(=O)c1cc(Cl)ccc1NC(=O)/C=C/c1ccccc1	–	45.1%	84.9%	12.1%	58.7%	4.73% (active)	17.8%	56.8%	-43.3% (active)	-0.745% (active)	11.6%	67%	39.2%	-11.1% (active)	46.1%	–	-6.33% (active)	46.2%	28.1%	63.6%
Clc1ccc2c(NCCNc3nc(N4CCOCC4)nc4ccccc34)ccnc2c1	–	15.9%	-37.1% (active)	-29.3% (active)	–	-70.6% (active)	5.31% (active)	-39.9% (active)	-67.5% (active)	29.9%	–	-50.9% (active)	-56% (active)	-39.4% (active)	11.5%	-83% (active)	-80.2% (active)	90.5%	-65.5% (active)	-22.5% (active)
C=C(C)C(=O)Nc1ccc(NC(C)C)cc1	–	150%	104%	139%	–	159%	112%	96.8%	148%	133%	134%	220%	123%	29.7%	107%	147%	100%	-7.29% (active)	101%	131%
C[n+]1ccccc1/C=C/c1ccc2cccc(O)c2n1	–	136%	91.1%	102%	106%	99.8%	9.6% (active)	104%	63.3%	102%	102%	146%	93.3%	48.4%	97.1%	109%	109%	97.5%	103%	86.8%
COc1ccc(-c2nc3cc(C(=O)Nc4cc(OC)c(OC)c(OC)c4)ccc3n2C2CCCCC2)cc1	–	97.9%	105%	99.7%	72.7%	77.2%	98.6%	107%	110%	103%	76.1%	95.6%	88.6%	103%	100%	104%	88.6%	100%	96%	86.9%
